Sm TGR inh: S. mansoni TGR enzyme inhibition; hit rate 3% among 360,000; purified TGR, DTNB reduction, TNB absorbance 405 nm; Q962Y6; AID 485364; Potency, µM (doses to about 114 µM), usual class: inhibitors; active = well fitted inhibition curve with a large enough effect; inconclusive = small, poorly fitted or top-dose-only effect; inactive = no such curve, though single readings can be large or run the other way; note: nearly all actives have a fitted effect of over 60% in size
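Kinetic colorimetric format: TGR-catalysed, NADPH-driven DTNB reduction monitored via TNB absorbance. Enzyme dispensed at 20 nM; compound exposure 15 min at room temperature before reaction start.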
Cycloheximide cs: counter-screen for Shiga toxin inhibitors: cycloheximide protein synthesis inhibition; cell reporter, cycloheximide protein synthesis inhibition counterscreen; max response, %; hit rate 12% among 300,000; in the data active = max response mostly above about 13%, no sharp cut-off; inactive = mostly below about 14%; note: read at 38.3 µM for the half of the compounds with a filed dose
FMDV antiviral: antivirals against foot and mouth disease virus; hit rate 1.2% among 410,000; FMDV antiviral cell-based qHTS; Potency, µM (highest dose often 57.9 µM), hits mostly inhibitors; calls by dose curve; tested in HEK293T cells; note: read-out not given here; nearly all actives have a fitted effect of over 45% in size
Shiga toxin inh: inhibitors of Shiga toxin in Vero cells | Vero cells, Shiga toxin protein synthesis inhibition reporter | inhibition, % at 38.7 µM | hit rate 9.2% among 290,000; in the data active = inhibition mostly above about 28%, no sharp cut-off; inactive = mostly below about 43%
A number is an active result; - = inactive; ? = inconclusive; . = not tested or not shown. An excerpt weighted towards active compounds, which were near 12% of everything screened.

SMILES	Sm TGR inh	Cycloheximide cs	FMDV antiviral	Shiga toxin inh
CC1CN(C(=O)c2cccc(C(=O)N3CC(C)OC(C)C3)c2)CC(C)O1 (stereo not given)	-	-	-	-
C/C(=N\NC(=O)c1ccc(O)cc1)c1ccc(N2CCOCC2)cc1	-	-	-	-
CC1CCCC/C1=N\NC(=S)Nc1ccccc1 (stereo not given)	-	18	-	-
CCOc1ccc(/C=C2/SC(=O)NC2=S)cc1	44.7µM	34.9	-	46.0
COc1ccc(CN2CC[C@H]3C=CCc4cccc(c43)C2)cc1	28µM	.	-	.
Cc1ccc(OCCCN2CCOCC2)cc1	-	20.1	-	19.5
Cc1c(CN2CCOc3ccc(C(C)(O)COc4ccccc4)cc3C2)cnn1C (stereo not given)	.	.	-	.
Cc1cccc(C)c1OCc1cc(C(=O)N2CCCCCCC2)no1	-	43	-	49
CC(=O)Nc1nc2ccc(Br)cc2s1	-	21.3	-	-
O=C(O)/C(=C\c1ccco1)NC(=O)c1ccccc1	-	-	-	-
Cc1cc(O)c(C(c2cccc(F)c2)N2CCC(C)CC2)c(=O)n1Cc1ccco1 (stereo not given)	25.1µM	.	-	.
Cc1cc(NC(=O)Nc2ccc(C)c(C)c2)no1	-	42.5	-	96.6
C/C(=N\NC(=O)c1ccc2c(c1)OCO2)c1ccc2c(c1)OCO2	-	35	-	62
O=C(CCNS(=O)(=O)c1ccc2c(c1)CCN2C(=O)C1CC1)N1CCN(c2cccc(C(F)(F)F)c2)CC1	-	.	?	.
COc1ccc(-n2ncc(C(=O)NCc3ccc4c(c3)OCO4)c2C2CCN(C(=O)OC(C)(C)C)CC2)cc1	-	.	-	.
COc1ccc(OC)c(CCNC(=O)c2cc3c(=O)n(C)c4ccccc4c3n2C)c1	-	.	?	.
COc1ccc(C2c3c(n(C)c4ccccc34)C(=O)N2CC(=O)Nc2ccc(C)cc2Cl)cc1 (stereo not given)	-	.	-	.
Cc1ccn2c(Nc3ccc4c(c3)OCO4)c(-c3ccc(N(C)C)cc3)nc2c1	-	.	-	.
COc1ccc(C(=O)N2CCC(C(=O)Nc3ccc4c(c3)OCCO4)CC2)cc1	-	48	?	-
COc1ccc(S(=O)(=O)N2N=C(c3cccc(NS(C)(=O)=O)c3)CC2c2ccco2)cc1 (stereo not given)	22µM	-	-	-
Cc1ccccc1Nc1nc(CSc2nnc(-c3ccoc3C)n2C)cs1	35µM	21	-	-
COC(=O)[C@@H]1CCCN1C(=O)c1cnn(-c2ncc3c(n2)-c2ccccc2CCC3)c1C1CC1	.	.	-	.
Cc1ccc2c(c1)c1c(c(=O)n(Cc3ccccc3)c(=O)n1CC(=O)NCc1ccccc1Cl)n2C	-	.	-	.
CCOc1ccc(C2Nc3cccc4cccc(c34)N2)cc1OC	25.1µM	-	-	-
O=C(CCC1N=C2c3ccccc3N=C(SCc3ccc(F)cc3)N2C1=O)NCCc1ccccc1 (stereo not given)	-	.	?	.
SMILES	Sm TGR inh	Cycloheximide cs	FMDV antiviral	Shiga toxin inh
O=C(O)c1ccc(N=c2oc3cc(O)ccc3cc2C(=O)NCc2ccccc2)cc1	-	-	-	-
Cc1ccc(Cl)cc1N1CCN(C(=O)c2ccc3c(c2)CCN3S(=O)(=O)c2ccccc2)CC1	-	.	-	.
Cc1ccc(C2N3CC4(C)CN2CC(c2ccccc2)(C3)C4=O)cc1 (stereo not given)	-	.	-	.
CCN1CCSc2ccc(C(=O)NCc3ccc(OC)cc3)cc21	-	.	-	.
COc1ccc(-c2csc(/C=C/c3ccc4c(c3)OCO4)n2)cc1OC	-	-	-	-
Cc1cccc(C2=Nc3ccccc3N=C(c3cc(Cl)ccc3O)C2)c1	-	.	-	.
CS(=O)(=O)c1cnc2c(-c3ccc(F)cc3)cnn2c1N	-	58	-	61
CCOc1ccc(N(CC)C(=O)Cn2cnc3sc(C)c(S(=O)(=O)N4CCN(c5ncccn5)CC4)c3c2=O)cc1	-	.	-	.
Cn1c(CNC(=O)CSc2n[nH]c(-c3ccccc3Cl)n2)nc2ccccc21	-	.	-	.
COc1ccc(N(CC(=O)NCc2ccco2)S(C)(=O)=O)cc1Cl	79µM	-	-	-
CCOC(=O)C1C2C=CC3(CN(Cc4ccco4)C(=O)C13)O2 (stereo not given)	31.6µM	-	-	-
Cc1[nH][nH]c(=O)c1C(c1ccc(-c2ccc(Cl)cc2Cl)o1)c1c(C)[nH][nH]c1=O	?	-	.	-
COc1ccc(C(=O)NCc2nnc(SC)n2-c2ccccc2C)c(OC)c1OC	.	.	-	.
O=C(COc1ccc(Br)cc1Br)NC(=S)Nc1cccc(CO)c1	-	97	-	87
NC(=O)C1=C[C@@H](c2ccc(Br)cc2)C[C@@H](OCCCCO)O1	?	7.8	-	-
Nc1nnc(N2CCc3ccccc32)s1	-	27.2	-	56.9
Cn1cnc([N+](=O)[O-])c1Sc1nc2ccccc2[nH]1	1.41µM	-	?	-
C/C(=N\NC(=O)c1ccc(Cl)cc1)c1ccccn1	-	40.4	?	84.6
O=C(NCCc1ccccc1)c1ccc(Cl)c(S(=O)(=O)N2CCOCC2)c1	-	24.2	-	-
Cn1cc(S(=O)(=O)CC(=O)Nc2ccc3c(c2)OCCO3)c2ccccc21	?	-	-	-
Cc1ccc(CSc2nnc(-c3ccncc3)n2C)cc1	-	-	-	-
CCCn1c(=O)n(-c2ccccc2Cl)c(=O)c2sc3ccccc3c21	?	.	-	.
CCOC(=O)c1sc(NC(=O)Nc2ccc(F)cc2)nc1C	-	93	-	121
COc1ccccc1CNc1nc(-c2ccco2)nn1S(C)(=O)=O	-	.	-	.
CCC(C(=O)Nc1ccc2c(c1)OCCO2)n1nnc2ccccc2c1=O (stereo not given)	-	59	-	66
SMILES	Sm TGR inh	Cycloheximide cs	FMDV antiviral	Shiga toxin inh
COc1ccc(CCNC(=O)c2ccc(SC)cc2OC)cc1	-	-	-	-
CC(C)CCNC(=O)CN1C(=O)CSc2ccc(S(=O)(=O)N3CCC(C)CC3)cc21	-	.	-	.
COc1ccccc1-c1c(NC(=O)c2ccco2)n(C)c2ccccc2c1=O	-	18.2	-	36.4
CC1CN(C(=O)COC(=O)c2ccc(F)cc2Cl)CC(C)O1 (stereo not given)	-	-	-	-
O=C(N/N=C1\CCCCc2ccccc21)c1ccccn1	-	44	-	90
Cc1ccc2nc(-c3cc(NC(=O)/C=C/c4ccccc4)ccc3Cl)oc2c1	-	.	-	.
Cc1ccc(C)c(N(C)C(=O)CCNC(=O)Cn2cnc3ccccc3c2=O)c1	-	.	-	.
CNS(=O)(=O)c1ccc(NC(=O)c2ccccn2)cc1	-	63	-	23
Cc1ccc(NC(=O)COc2ccccc2)cc1S(=O)(=O)N1CCCCCC1	-	.	28µM	.
O=C(/C=C/c1ccccc1)NC(=S)Nc1ccccc1O	-	33	-	81
Cc1ccc(S(=O)(=O)N2CCCCC2)cc1NC(=O)c1ccc2c(=O)n3c(nc2c1)CCCCC3	-	-	.	-
Cc1ccc(CCNC(=O)CCCn2c(=O)c3ccccc3n(Cc3ccccc3C#N)c2=O)cc1	-	.	-	.
CCOC(=O)c1c(S(=O)(=O)N2CCC(C(=O)N3CCN(c4cccc(C)c4C)CC3)CC2)c(C)n(C)c1C	-	.	-	.
COc1cc(C(=O)N2CCN(CCc3ccccn3)CC2)cc(OC)c1OC	?	.	-	.
COC(=O)[C@H](C)NC(=O)c1cc2c(cn1)[nH]c1ccccc12	-	15.2	-	-
CC(C)(C)C(=O)Nc1ccc(-c2cc3cc(Cl)ccc3o2)cc1	-	81	-	124
Cc1ccc(-n2c(=S)[nH]c3c(oc4ccccc43)c2=O)cc1	-	39.6	-	69.2

Bioassay records from PubChem BioAssay.
